Sm TGR block: S. mansoni TGR enzyme inhibition; purified TGR, DTNB reduction, TNB absorbance 405 nm; Potency, µM (doses to about 114 µM), for inactives: top-dose activity change, negative = inhibition, actives largely listed as inhibitors; hit rate 3% among 360,000; AID 485364; further: nearly all actives have a fitted effect of over 60% in size
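TGR 20 nM + NADPH 100 uM (dispensed conc.), cpd preinc 15 min RT; start with NADPH (500 uM addition) then DTNB (15 mM addition). Kinetic TNB absorbance, 405 nm filter. Four-parameter Hill fit across titration.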
AmpC inh detg: AmpC beta-lactamase inhibition with detergent present | hit rate 0.041% among 370,000 | Potency, µM (highest dose often 114 µM), inactives show top-dose activity change, negative = inhibition, actives largely listed as inhibitors | AID 485294 | P00811 | AmpC hydrolysis of nitrocefin, absorbance 480 nm, 0.01% Triton;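 further: 0% = no-compound wells and -100% = no-enzyme wells; nearly all actives have a fitted effect of over 25% in size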
Target sequence (P00811 whole entry, looked up): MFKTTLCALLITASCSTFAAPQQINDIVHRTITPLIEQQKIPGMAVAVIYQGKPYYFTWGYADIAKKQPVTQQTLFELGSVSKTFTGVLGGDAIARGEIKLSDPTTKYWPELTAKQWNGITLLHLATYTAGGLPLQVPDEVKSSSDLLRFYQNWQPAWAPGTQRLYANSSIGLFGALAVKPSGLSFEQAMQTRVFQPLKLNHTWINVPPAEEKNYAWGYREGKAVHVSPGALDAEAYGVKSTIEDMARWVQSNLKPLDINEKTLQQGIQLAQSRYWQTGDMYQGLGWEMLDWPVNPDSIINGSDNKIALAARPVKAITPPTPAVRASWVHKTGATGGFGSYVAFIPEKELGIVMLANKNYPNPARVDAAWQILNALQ
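AmpC (5.3 nM in the dispensed reagent) in 20 mM phosphate pH 7.0 with 0.01% (detergent screen) or 0.0001% Triton X-100 was preincubated with compounds for 15 min at room temperature. Nitrocefin was then added from an 800 uM solution, and hydrolysis was followed at 480 nm.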
AmpC no deterg: inhibitors of E. coli AmpC beta-lactamase without detergent. Potency, µM (titrated, usually from 57.1 µM), for inactives: at the top dose activity change, negative = inhibition, hits mostly inhibitors. AID 485341. hit rate 0.52% among 330,000. AmpC nitrocefin hydrolysis, absorbance 480 nm, 0.0001% Triton. P00811;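 further: plate controls were no compound for no effect and no enzyme for full effect; nearly all actives have a fitted effect of over 20% in size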
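AmpC (5.3 nM in the dispensed reagent) in 20 mM phosphate pH 7.0 with 0.01% (detergent screen) or 0.0001% Triton X-100 was preincubated with compounds for 15 min at room temperature. Nitrocefin was then added from an 800 uM solution, and hydrolysis was followed at 480 nm.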
FMDV antiviral: antivirals against foot and mouth disease virus; Potency, µM (doses to about 57.9 µM), without a hit: top-dose activity change, negative = inhibition, usual class: inhibitors; AID 1159524; FMDV antiviral cell-based qHTS; hit rate 1.2% among 410,000; calls by dose curve; tested in HEK293T cells; further: read-out not given here; nearly all actives have a fitted effect of over 45% in size
AMA1-RON2 inh: disrupts binding of P. falciparum AMA1 to RON2 | AID 720542 | hit rate 0.2% among 360,000 | Potency, µM (doses to about 58.2 µM), without a hit: at the top dose activity change, negative = inhibition, hits mostly inhibitors | AlphaScreen AMA1-biotinylated RON2 peptide binding;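 further: 0% = vehicle wells and -100% = peptide control; nearly all actives have a fitted effect of over 45% in size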
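AMA1 (3D7) with his tag at 25 nM final met compounds first, then biotinylated RON2 peptide at 25 nM; detection used donor plus acceptor beads, 10 µg/mL apiece, read by AlphaScreen after 30 min at room temperature.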
* marks the source's active call; other numbers are inactive results; ? = inconclusive; / = no result shown; [ ] = dose if it differs, or a comment. Hits are enriched below; roughly 4.1% of the tested compounds scored in any of these assays. Unless noted, the call rests on the fitted dose curve; in most records, active means well fitted curve in the direction sought with a large enough effect; inconclusive means small, poorly fitted or top-dose-only effect, or another doubt; inactive means no such curve, though single readings can be large; an effect the other way counts as inactive or inconclusive. Unless noted, on the % scale 0 is the no-effect control and ±100 the full control effect; potency means the concentration at half of the fitted maximal effect.

SMILES	Sm TGR block	AmpC inh detg	AmpC no deterg	FMDV antiviral	AMA1-RON2 inh
COc1ccc(/C(O)=C2/C(=O)C(=O)N(CCCN(C)C)C2c2ccc(C)o2)cc1Cl (centres undefined)	45µM*	-7%	9%	/	/
COc1cc(/C=C/c2nc3cc(Cl)ccc3c(=O)n2-c2cccc(C(F)(F)F)c2)cc(OC)c1OC	6%	5%	/	?	/
O=C(c1ccccc1)C(CCC(CN1CCOCC1)C(=O)c1ccccc1)CN1CCOCC1 (centres undefined)	8.9µM*	-12%	76%	25µM*	-6%
C=CCn1c(O)c(CN2CCOCC2)c(C)c(C#N)c1=O	40µM*	?	-19%	-23%	15%
O=C(/C=C/c1ccc(Br)o1)OCc1ccccc1	22µM*	-12%	-24%	34%	-8%
CC(CCc1ccco1)N(C)S(=O)(=O)c1csc(C(N)=O)c1 (centres undefined)	-8%	1%	-17%	-7%	0%
N#CC1=C(N)C2=CCCC[C@H]2[C@H](c2ccc(Br)cc2)C1(C#N)C#N	32µM*	5%	-26%	?	19%
CCCN1CCN(C(=O)c2cnn(-c3ncc4c(n3)-c3ccccc3CCC4)c2COC)CC1	/	/	/	-12%	/
Cc1csc(NC(=O)CSc2ncnc3c2cnn3-c2ccccc2Cl)n1	-4%	0%	-24%	14µM*	-13%
C/C(=N\Nc1ccc(C)c(Cl)c1)c1cccnc1	14µM*	0%	-3%	64%	-11%
COc1ccccc1N1CCN(C(=O)/C=C/c2ccco2)CC1	50µM*	-13%	2%	20%	-6%
COC(=O)c1c(N)sc(C(=O)N2CCOCC2)c1C	10%	?	-12%	9%	-8%
COc1ccc(CNC(=O)Cn2c(=O)oc3cc(S(=O)(=O)NCc4ccccc4)ccc32)cc1	12%	3%	/	4%	/
O=C(c1ccco1)N1CCN=C1SCc1cccc(F)c1	1%	4%	-20%	0%	14%
COc1ccc(CNC(=O)CCS(=O)(=O)c2cccc3nonc23)cc1	13µM*	?	-13%	7%	11%
Cc1ccc(NC(=O)/C=C/c2ccco2)cc1F	14µM*	-2%	/	11%	/
CSc1nnc(NC(=O)c2nc(S(=O)(=O)Cc3cccc(C)c3)ncc2Cl)s1	20µM*	11%	-26%	5.6µM*	53%
O=C1C2C(C(=O)N1Cc1ccco1)C1C=CC2C12CC2 (centres undefined)	-18%	-1%	-9%	-15%	3%
COc1ccc(CCNC(=O)NCCc2c[nH]c3ccccc23)cc1OC	12%	7%	-5%	-24%	1%
COC(=O)C1CCN(Cc2ccc3c(c2)CN(C(=O)c2ccc4nc(C)c(C)nc4c2)CCO3)CC1	/	/	/	-1%	/
CCN(CC(=O)Nc1cc(Cl)ccc1C)C(=O)C1COc2ccccc2O1 (centres undefined)	20µM*	0%	-9%	-8%	7%
CNC(=O)c1c(NC(=O)c2ccco2)sc2c1CCC2	32µM*	0%	43%	15%	0%
COc1cc(O)ccc1CN1CCc2nnc(C(C)NC(=O)c3cc(F)ccc3F)n2CC1 (centres undefined)	/	/	/	-19%	/
C=CCOc1ccccc1CNc1ccc2c(c1)OCCO2	?	-5%	-6%	18µM*	-25%
O=C(Cn1ccn(-c2ccc(F)c(F)c2)c(=O)c1=O)Nc1ccccc1F	1%	21%	/	-15%	/
SMILES	Sm TGR block	AmpC inh detg	AmpC no deterg	FMDV antiviral	AMA1-RON2 inh
O=C(NCc1ccco1)C1CCCN(S(=O)(=O)c2ccc(-n3cnnn3)cc2)C1 (centres undefined)	20µM*	?	37%	-8%	-6%
COc1ccc(S(=O)(=O)N2CCCN(CCC(=O)Nc3cccc(C(F)(F)F)c3)CC2)cc1	18%	-5%	115%	?	4%
CC1CCCCN1C(=O)CSc1nc2ccccc2nc1Cc1ccccc1 (centres undefined)	-2%	4%	/	-20%	/
CC(CCc1ccccc1)NC(=O)Cc1ccccc1 (centres undefined)	2%	-12%	-3%	-8%	-8%
O=C(O)c1cc(-c2ccco2)nc2cc3ccccc3cc12	2.2µM*	2%	-28%	34%	-15%
O=C(c1ccc(F)cc1)N1CCc2c([nH]c3ccccc23)C1c1ccc(Cl)cc1 (centres undefined)	9%	22%	/	-21%	/
O=C(CSC1=Nc2ccccc2C2=NC(Cc3ccccc3)C(=O)N12)Nc1cccc(Cl)c1 (centres undefined)	1%	14%	/	-24%	/
Cc1ccc([N+](=O)[O-])cc1NC(=O)Nc1cccc(F)c1	6%	2%	-50%	28µM*	8%
C=CCn1c(O)c(C=NCCN2CCNCC2)c(=O)[nH]c1=O	0%	-9%	-21%	0%	15%
COc1ccccc1NC(=O)C1=C(C)Nc2nc(SCc3ccccc3Cl)nn2C1c1ccccn1 (centres undefined)	11%	1%	/	?	/
COc1cc2c(cc1OC)C(c1ccc(-c3ccc(Cl)c(Cl)c3)o1)=NCC2	?	3%	76%	18µM*	-27%
Oc1ccc(NCc2cccc(OCc3ccccc3)c2)cc1	13µM*	8%	-27%	10%	36%
COc1ccc(C(=O)CSc2ccc(-c3ccco3)nn2)cc1	32µM*	-4%	-41%	-11%	0%
Cc1c(Cl)sn(-c2ccc(Cl)cc2)c1=O	3.5µM*	?	-38%	?	3%
COc1ccc(/C=C2\SC(=Nc3ccccc3)NC2=O)cc1	0%	-7%	-20%	/	/
COC(=O)N1C(=O)[C@](c2ccsc2)(C(C)C)N1C(=O)OC	32µM*	-4%	-11%	?	-4%
CN1CCCN(S(=O)(=O)c2ccc3ccccc3c2)CC1	45µM*	?	84%	5%	-27%
Cc1ccc(-c2ccc(CCC(=O)O)o2)cc1	13µM*	-3%	-6%	12%	8%
S=c1[nH]nc(COc2ccccc2)n1/N=C/c1cccnc1	-3%	-5%	-18%	2%	28%
